D2 ag-1: HTS Assay for Allosteric Agonists of the Human D2 Dopamine Receptor: Primary Screen for Agonists. activation, % at 2 µM. HEK293 T-REx D2 cells, calcium flux agonist mode. D(2) dopamine receptor (Homo sapiens), P14416. 340,000 tested, 0.53% active;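 active means activation over 3 SD above normal in the single-dose calcium agonist read, cut at about 30% in these data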; further: 0% is about no effect
Target sequence (P14416 whole entry, looked up): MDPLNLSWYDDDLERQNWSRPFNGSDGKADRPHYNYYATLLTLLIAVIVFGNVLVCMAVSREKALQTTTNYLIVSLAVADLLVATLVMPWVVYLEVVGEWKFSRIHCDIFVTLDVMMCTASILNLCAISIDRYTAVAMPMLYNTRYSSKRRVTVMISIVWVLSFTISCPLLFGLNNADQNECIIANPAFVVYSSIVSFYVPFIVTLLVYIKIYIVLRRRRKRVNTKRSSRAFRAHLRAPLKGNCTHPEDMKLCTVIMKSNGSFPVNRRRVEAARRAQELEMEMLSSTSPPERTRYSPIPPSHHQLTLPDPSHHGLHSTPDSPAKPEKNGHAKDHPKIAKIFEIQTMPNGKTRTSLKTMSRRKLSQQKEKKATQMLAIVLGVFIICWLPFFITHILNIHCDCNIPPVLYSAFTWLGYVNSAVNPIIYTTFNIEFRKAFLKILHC
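HEK293 Trex D2 cells, tetracycline-induced, o/n 30 C 5% CO2; no-wash Ca dye, RT 30–90 min; 10-cycle baseline, 23 nl cpd added, kinetic Ca read 180 s; agonist hits = positive Ca response.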
D2 PAM-1: HTS Assay for Positive Allosteric Modulators of the Human D2 Dopamine Receptor: Primary Screen for Potentiators | 340,000 tested, 0.34% active | HEK293 T-REx D2, calcium flux, EC20 dopamine potentiation | AID 485347, 2010 | potentiation, % at 10 µM;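 active means potentiation over 3 SD above the plate norm, cut at about 30% in these data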; further: 0% is about no effect
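Tetracycline-induced HEK293 T-REx cells force-coupled to calcium signalling expressed D2; compounds were pin-added after a 10 s baseline, read kinetically 180 s, then an EC20 dopamine challenge followed with a further 180 s calcium read.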
D2 PAM-2: Beta-Arrestin HTS for Positive Allosteric Modulators of the Human D2 Dopamine Receptor: Potentiators; D(2) dopamine receptor (Homo sapiens), P14416; DiscoveRx D2 beta-arrestin cells, luminescence, 90 min; 100% = 57 uM dopamine signal; potentiation, % (concentration not given with the values); 360,000 tested, 0.23% active; AID 624464, 2012; in the data active means potentiation above about 50%
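PathHunter beta-arrestin assay in DiscoveRx D2 cells. Compounds were added with an EC20 of dopamine (50 nM final) for 90 min at 37 deg C. Luminescence was read 1 h after detection reagent, with 57 uM dopamine as the EC100 control.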
D2 ag-2: Beta-Arrestin HTS for Positive Allosteric Modulators of the Human D2 Dopamine Receptor: Agonists; DiscoveRx PathHunter D2 beta-arrestin, luminescence, 90 min; 100% = 57 uM dopamine signal; activation, % (concentration not given with the values); 360,000 tested, 0.084% active; AID 624465, 2012; in the data active means activation above about 40%
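Agonist mode: compounds alone added to overnight-plated D2 PathHunter cells for 90 min at 37 C, with 57 uM final dopamine (EC100) defining full response. Beta-arrestin recruitment detected by chemiluminescent reagent, read after 1 h at ambient temperature.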
D2 antagonist: HTS Assay for Allosteric Antagonists of the Human D2 Dopamine Receptor: Primary Screen for Antagonists; HEK293 TREx D2 cells, calcium flux, dopamine EC80; inhibition, % at 10 µM; 340,000 tested, 2% active; in the data active means inhibition above about 30%; inactive means below that, where a call was filed; further: 0% is about no effect
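Antagonism is scored as inhibition of an EC80 dopamine-evoked calcium signal in a force-coupled, tetracycline-inducible HEK293 T-REx D2 line, with compound present 180 s before agonist.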
An asterisk follows results filed as active. In the library only some 2.4% were active in any assay of this set; here they are far more common.

Screening COc1ccc(Nc2nc(C)nc3c2nnn3Cc2ccccc2)cc1OC returned D2 ag-1 0.8, D2 PAM-1 34.5*, D2 PAM-2 -0.7, D2 ag-2 2.1 and D2 antagonist 12.0.
For Nc1nc2ccc(C(=O)N3CCCCC3)cc2s1 the results were D2 ag-1 0.5, D2 PAM-1 0.1, D2 PAM-2 -1.6, D2 ag-2 0.9 and D2 antagonist 51.2*.
For COc1cc(C#N)c(NC(=S)N2CCN(C(=O)c3ccco3)CC2)cc1OC the results were D2 PAM-2 -7.8 and D2 ag-2 -4.6.
Screening Cc1c(CNCCc2ccc(Cl)cc2)c(C(=O)O)c(C)n1-c1ccccc1 returned D2 ag-1 -0.4, D2 PAM-1 0.2, D2 PAM-2 -10.9, D2 ag-2 0.8 and D2 antagonist -2.7.
Screening Cc1[nH]c2c(C)cccc2c1CCNC(=O)c1ccc2c(c1[N+](=O)[O-])C(=O)c1ccccc1C2=O returned D2 ag-1 -0.3, D2 PAM-1 -7.3, D2 PAM-2 93.0*, D2 ag-2 inconclusive and D2 antagonist -5.0.
c1ccc2nc(N3CCN(Cc4ccc5c(c4)OCO5)CC3)cnc2c1 was read as D2 ag-1 -0.5, D2 PAM-1 -15.1, D2 PAM-2 -26.8, D2 ag-2 -3.5 and D2 antagonist -17.7.
For CC(=O)N1N=C(c2ccc(C)cc2)OC1c1ccc(C(C)C)cc1 (stereo not drawn) the results were D2 ag-1 0.4, D2 PAM-1 3.0, D2 PAM-2 -8.8, D2 ag-2 3.8 and D2 antagonist -2.3.
CN1C(=O)/C(=C/c2ccc(OCc3ccc(F)cc3)cc2)N(C)C1=S was read as D2 PAM-2 -0.8 and D2 ag-2 -4.2.
Cc1cccc(-n2c(CNC(=O)c3ccc(S(=O)(=O)N4CCCC4)cc3)n[nH]c2=S)c1 was read as D2 ag-1 -0.9, D2 PAM-1 -0.8, D2 PAM-2 -8.0, D2 ag-2 -2.4 and D2 antagonist 12.2.
Screening CC(C)c1ccc(NC(=S)NC2CCN(Cc3ccccc3)CC2)cc1 returned D2 ag-1 1.0, D2 PAM-1 -20.1, D2 PAM-2 -40.6, D2 ag-2 -1.6 and D2 antagonist 51.8*.
`O=C(c1ccc2c(c1)CCCC2)N1CCN(c2nc3ccc(F)cc3s2)CC1` gave D2 ag-1 1.1.
For O=S1(=O)c2ccccc2N(Cc2ccc(Cl)cc2F)c2ccccc21 the results were D2 ag-1 0.5 and D2 PAM-1 10.8.
CC(OC(=O)/C=C/c1ccccc1)C(=O)N1CCc2ccccc21 (stereo not drawn) was read as D2 PAM-1 -4.2, D2 PAM-2 -3.3, D2 ag-2 1.2 and D2 antagonist 30.4*.
`OC[C@@H]1CN(Cc2ccc(-c3ccccc3)cc2)C[C@H](n2cnc3c(NCc4ccc(F)cc4)ncnc32)O1` gave D2 PAM-2 10.9 and D2 ag-2 8.6.
`COc1ccc2oc(-c3ccc(C)c(NC(=O)Cc4ccc(Cl)cc4)c3)nc2c1` gave D2 ag-1 0.7 and D2 PAM-1 -6.1.
`O=C(NNC(=O)C12CC3CC(CC(C3)C1)C2)[C@@H]1C[C@H]1c1ccccc1` gave D2 PAM-2 -3.4 and D2 ag-2 -0.3.
Screening Cc1cccc(NC(=O)Cn2c(=O)n(Cc3ccccc3)c(=O)c3oc4ccccc4c32)c1C returned D2 ag-1 0.7 and D2 PAM-1 3.0.
`CCCCCC(=O)Nc1cc(N(C)C)nc2ccccc12` gave D2 ag-1 -1.3, D2 PAM-1 -12.1, D2 PAM-2 -20.6, D2 ag-2 -9.1 and D2 antagonist 35.2*.
`O=C(COC(=O)c1cccnc1Cl)c1cccc(Cl)c1` gave D2 ag-1 0.0, D2 PAM-1 -0.9, D2 PAM-2 -26.8, D2 ag-2 -4.2 and D2 antagonist 69.1*.

Compound activity as filed in PubChem.
